PfHsp90 set2 – inhibits growth of yeast expressing Plasmodium falciparum Hsp90. S. cerevisiae expressing PfHsp90, BacTiter-Glo ATP, 48 h; yeast lacking PDR1 and PDR3 efflux regulators. inhibition, % at 9.4 µM. actives 0.32% (n = 310,000). AID 504621;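 active means every replicate shows inhibition above about 80%, whatever the replicate mean, limit read from the data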;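 further: 0% = DMSO neutral controls and 100% = 20 µM radicicol positive controls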
tim23-1 inh – growth inhibitors of tim23-1 mutant yeast | S. cerevisiae tim23-1 growth, BacTiter-Glo luminescence, 24 h | inhibition, % at 20 µM | actives 1.3% (n = 330,000) | AID 463212;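 active means growth inhibition of the mutant yeast at or above 50%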;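 further: temperature-sensitive mutant grown at 25 °C; plate controls were DMSO-treated mutant yeast for no effect and medium wells lacking yeast for full effect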
TIM10 inh – growth inhibitors of TIM10 yeast strain | inhibition, % at 10 µM | S. cerevisiae TIM10 strain growth, BacTiter-Glo luminescence, 24 h | actives 1.4% (n = 330,000) | AID 463195;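 active means inhibition of 40% or more at the single tested concentration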;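 further: wild-type TIM10 isogenic control strain grown at permissive 25 °C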
tim10-1 inh – inhibits growth of tim10-1 mutant yeast. S. cerevisiae tim10-1 ts strain growth, BacTiter-Glo, 24 h. inhibition, % at 20 µM. actives 2.2% (n = 330,000);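 active means inhibition of at least 40%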;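 further: mutant grown at 25 °C; 0% = DMSO wells with yeast and 100% = wells holding no yeast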
NLRP3 yeast inh – blocks the NALP3 inflammasome reconstituted in yeast. actives 0.39% (n = 330,000). inhibition, % at 10 µM. AID 2825. Yeast reconstituted NLRP3/ASC/caspase-1, beta-gal luminescence, 24 h;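 active means inhibition of 50% or more; inactive means inhibition below 50%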;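 further: plate controls were induced DMSO wells for no effect and uninduced yeast grown without galactose for full effect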
TIM10 conf – TIM10 yeast growth inhibition, confirmed; actives 63% (n = 4,600); S. cerevisiae tim10 strain growth, BacTiter-Glo luminescence, 24 h; shares compounds with TIM10 inh; inhibition, % at 10 µM;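 active means inhibition of yeast growth at or above a set limit in either of two replicates at 10 µM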;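 further: this counterscreen used the strain with wild-type TIM10; 0% = yeast with DMSO and 100% = medium wells lacking yeast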
Active calls of the source: *; · = no result given. In the library only some 3.7% were active in any assay of this set; here they are far more common.

SMILES	PfHsp90 set2	tim23-1 inh	TIM10 inh	tim10-1 inh	NLRP3 yeast inh	TIM10 conf
COc1ccccc1C(=O)Oc1ccccc1C(=O)Nc1ccccc1	3	49	41*	7	26	31
COCCCn1[nH]c2c3c(ccc2c1=O)C(=O)c1ccccc1C3=O	-62	41	42*	33	4	47*
Cc1ccc(-n2nc(C)cc2NC(=O)c2ccc(C)s2)cc1	·	24	-1	37	6	·
Cc1ccc(Cc2cnc(NC(=O)c3ccco3)s2)cc1	-47	44	40	-4	22	40*
CC(C)[C@H](NS(=O)(=O)c1cccc(Cl)c1)C(=O)OCC(=O)N1CCN(c2ccccc2)CC1	10	21	47*	39	4	-7
O=C(COC(=O)CC1CC2CCC1C2)Nc1ccc(F)cc1 (stereo not drawn)	25	31	43*	27	3	28
Cc1ccc(NC(=O)C(=O)c2c[nH]c3ccccc23)cc1	-3	10	-14	-7	39	·
O=C(NNC(=S)NC(=O)c1ccco1)c1ccc(F)cc1	16	-47	8	-2	-3	·
Cc1ccccc1OCC(=O)NNC(=O)CCN1C(=O)c2ccccc2C1=O	-38	2	-5	19	10	·
Cc1cc(Br)ccc1NC(=O)c1ccco1	-1	7	-13	-9	25	·
COc1ccc(NC(=O)C(=O)N/N=C\c2ccc(CNC(=O)C(=O)Nc3ccc(C)c(C)c3)o2)c(OC)c1	·	-12	-15	-3	6	·
O=C(Cn1nc(C(=O)O)c2ccccc2c1=O)NC12CC3CC(CC(C3)C1)C2	1	32	68*	37	11	20
CCCC(=O)NC(=S)Nc1ccc(NC(=O)c2cccs2)cc1	·	20	45*	-14	2	18
CN(C)c1ccc(N=Cc2nc(-c3ccccc3)oc2OC(=O)c2cccc(Br)c2)cc1	-18	17	5	12	40	·
CC1(C)CC(=O)C=C(NC2CCCCCCC2)C1	5	4	6	21	7	·
Cc1cc(C(=O)CCC(=O)N2CCN(c3ccccc3)CC2)c(C)s1	-32	-1	4	18	18	·
CCN(CC)c1ccc(-n2c(C)c(C(C)=O)c(C(C)=O)c2C)cc1	·	41	44*	37	9	19
Cc1ccc(NC(=O)c2cccnc2)cc1C	9	10	0	-9	28	·
Cc1ccc(C)c(-n2[nH]c3c4c(ccc3c2=O)C(=O)c2ccccc2C4=O)c1	12	46	53*	26	21	73*
CC1/C(=N/O)CC(c2ccccc2)N(C)C1c1ccccc1 (stereo not drawn)	43	20	52*	27	20	55*
Cc1nn(-c2ccccc2Cl)c(Cl)c1/C=N/Nc1nc2ccccc2s1	-13	12	9	6	-6	·
COc1ccc(/C=C2\C(=O)OCc3cc(OC)c(OC)cc32)cc1OC	-1	23	27	23	0	·
O=C(NC1CCCCCCC1)NC1CCCCC1	8	33	50*	30	26	23
CC(=O)c1c(C(C)=O)c(C)n(NC(=O)c2cccnc2)c1C	8	14	89*	9	17	7
CCOC(=O)c1ccc(N2C(=O)CC(N(C)CCc3ccc(OC)c(OC)c3)C2=O)cc1 (stereo not drawn)	112*	36	43*	35	25	46*
SMILES	PfHsp90 set2	tim23-1 inh	TIM10 inh	tim10-1 inh	NLRP3 yeast inh	TIM10 conf
CC1(C)OC2OC3C(CNCCO)OC(c4ccccc4)OC3C2O1 (stereo not drawn)	8	·	·	·	·	·
O=C(N=Nc1c(O)[nH]c2ccc(Br)cc12)c1ccccc1-n1cccc1	17	30	48*	32	11	35*
O=C(COc1cccc2cccnc12)N1CCc2ccccc2C1	2	19	27	23	17	·
COc1ccc(C2CC(c3ccc(Br)cc3)=NN2C(=O)CSC2=NCCS2)cc1 (stereo not drawn)	-8	35	39	36	0	·
Cc1cc(NC(=O)CCCS(=O)(=O)c2nc(-c3cccs3)cc(C(F)(F)F)n2)no1	21	4	49*	39	9	37*
Cc1ccc(-n2nnnc2SCC(=O)c2cc(C)n(-c3cc(C)on3)c2C)cc1	3	-7	43*	-8	22	3
Cc1c(Cl)c([N+](=O)[O-])nn1CC(=O)NC1CCCCC1	2	16	0	6	-4	·
O=C(N/N=C/c1ccc(Cl)cc1Cl)c1ccc2nc[nH]c2c1	2	8	-5	16	3	·
COc1ccc(NC(=O)C2CCCN2S(=O)(=O)c2cccc3cccnc23)cc1OC (stereo not drawn)	-18	15	9	1	5	·
Cc1ccc(S(=O)(=O)N(C)C)cc1NC(=O)c1cc(-c2ccco2)nc2ccccc12	8	5	3	9	6	·
O=C(Nc1ccccc1)OCC(CN1CCCCC1)OC(=O)Nc1ccccc1 (stereo not drawn)	11	7	6	16	8	·
COc1ccccc1CNc1ccc(N2CCCCC2)cc1	36	13	54*	16	34	14
COc1ccc(C(=O)/C=C2/Sc3cc4c(cc3N2C)OCO4)cc1	4	13	0	9	15	·
O=C(NC(=S)Nc1ccccc1O)c1ccc(-c2ccc(Cl)cc2)o1	-38	0	-5	14	24	·
CCOc1ccccc1/C=N/n1c(C2CCCCC2)n[nH]c1=S	-36	37	43*	13	23	50*
Cc1ccc(C(c2nnnn2C2CCCC2)N2CCN(c3nc4ccccc4s3)CC2)cc1 (stereo not drawn)	-12	12	56*	38	-71	-1
CC(C)(C)NC(=O)NC(=O)CSc1ncn[nH]1	0	3	5	-13	20	·
O=C(Nc1nc2ccccc2s1)C1CC(=O)N(c2ccc(Cl)cc2)C1 (stereo not drawn)	-9	43	48*	27	7	-22
COC(=O)c1ccc(Oc2ccc(C(F)(F)F)cn2)cc1	-6	7	-14	3	15	·
COc1ccc(-c2ccc(SCC(=O)Nc3nnc(C)s3)nn2)cc1	19	-2	-5	-11	12	·
C/C(=N\NC(=S)NC1CCCCC1)c1ccc(O)cc1	·	40	49*	32	-5	42*
Fc1ccccc1-n1cc(-c2ccccc2)[nH]c1=S	-5	31	38	33	7	·
CC(=O)Nc1ccc2c(c1)CCc1ccccc1-2	11	40	14	39	28	·
